# Screens from PubChem BioAssay.
# Sampled rows, rich in hits. Any-hit rate of the full collection: about 3.7%.
# D3 antag: blocks the human D3 dopamine receptor; max response, negative = inhibition, %; D3R cells, DiscoveRx beta-arrestin luminescence, antagonist mode; stronger effect = lower value; hit rate 2.5% among 360,000; AID 652054; P35462; in the data active = max response below about -50%; inconclusive = no clear call, values can overlap the other calls
# Target sequence (P35462 whole entry, looked up): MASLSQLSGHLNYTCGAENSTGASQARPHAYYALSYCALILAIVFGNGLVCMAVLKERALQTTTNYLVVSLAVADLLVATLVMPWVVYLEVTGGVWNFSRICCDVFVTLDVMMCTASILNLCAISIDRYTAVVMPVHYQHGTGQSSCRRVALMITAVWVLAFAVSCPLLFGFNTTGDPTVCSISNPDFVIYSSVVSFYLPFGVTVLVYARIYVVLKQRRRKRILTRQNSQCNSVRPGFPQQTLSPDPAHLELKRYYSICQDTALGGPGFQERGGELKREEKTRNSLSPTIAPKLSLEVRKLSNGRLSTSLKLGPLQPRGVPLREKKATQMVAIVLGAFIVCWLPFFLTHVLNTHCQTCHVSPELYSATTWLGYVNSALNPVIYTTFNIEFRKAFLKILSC
#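 Cells plated overnight at 1500 cells/well, then exposed to library compounds with dopamine controls for 90 minutes at 37 degrees C. DiscoveRx reagent added for 30–60 minutes at room temperature; luminescence read, quantitative HTS format.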
# B2AR arrestin: recruits beta-arrestin to the human beta2-adrenergic receptor | P07550 | beta-arrestin recruitment to beta2AR, cell-based reporter | Potency, µM (titrated, usually from 46.1 µM), usual class: activators | hit rate 0.02% among 330,000 | AID 492947; also: nearly all actives have a fitted effect of over 65% in size
# PTHR1 agonist: activates the human parathyroid hormone receptor PTHR1. Q03431. HEK293 GP2 PTHR1 cells, GloSensor cAMP luminescence, 1 h. Potency, µM (top dose mostly 115 µM), actives largely listed as activators. hit rate 0.075% among 410,000. AID 743266; also: nearly all actives have a fitted effect of over 55% in size
#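 HEK-293-derived GP2 cells expressing PTHR1 and a GloSensor cAMP reporter, 3,000/well, plated overnight, given luciferin plus IBMX (each 0.5 mM as added) for 1 h at 37 °C, then compound for 1 h at 37 °C. Luminescence was read after 15 min at room temperature.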
# D3 ag: D3 dopamine receptor (human) agonism. P35462. D3R DiscoveRx beta-arrestin cells, luminescence, 90 min. max activation, %. hit rate 0.58% among 410,000. AID 652048; in the data active = max activation above about 30%
#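 Agonist-mode cell screen: cells plated at 1500/well and incubated overnight at 37 °C, then exposed to library compounds for 90 min at 37 °C. Detection reagent was added for 30–60 min at room temperature, and luminescence was read.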
# RGS4 inhibitor: inhibitors of human regulator of G protein signaling 4; P49798; Transcreener GDP fluorescence polarization, RGS4-accelerated GTP hydrolysis; Potency, µM (top dose mostly 114 µM), actives largely listed as inhibitors; hit rate 0.039% among 390,000; AID 504845; also: nearly all actives have a fitted effect of over 75% in size
# Target sequence (P49798 whole entry, looked up): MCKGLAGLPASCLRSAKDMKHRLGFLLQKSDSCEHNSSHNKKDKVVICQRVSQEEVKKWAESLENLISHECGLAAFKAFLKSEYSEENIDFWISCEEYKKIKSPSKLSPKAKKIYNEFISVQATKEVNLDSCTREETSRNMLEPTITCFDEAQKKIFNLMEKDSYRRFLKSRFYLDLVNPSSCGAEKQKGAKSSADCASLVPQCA
#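 MLSMR compounds (23 nl, pin-transferred) preincubated 10 min at room temperature with a 500nM (2x) first reagent, then RGS4 at 900nM (2x) plus Transcreener GDP mix added; fluorescence polarization (620/688 nm) read before and after 90 min at 30 °C.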
# BRCA1 expr act: BRCA1 expression activation; MCF7-BRCA1-FFLuc reporter, luminescence, 48 h; response scale: scaled: vehicle 0%, 10 µM genistein 100%; Potency, µM (highest dose often 46.1 µM), most hits filed as activators; hit rate 1.1% among 380,000; AID 624202; also: nearly all actives have a fitted effect of over 80% in size
#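 First, MCF7-BRCA1-FFLuc cells (2000/well) attach for 2 h; next, compounds are pin-added and incubated 48 h at 37 °C; finally, luciferase reagent is added and luminescence read after 15 min.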
# Hits are given with their value; n = inactive; u = inconclusive; x = not tested or not shown; [ ] = another dose, or the depositor's remark. Unless noted, calls follow the shape of the dose curve; as a rule, active = well fitted curve in the direction sought with a large enough effect; inconclusive = small, poorly fitted or top-dose-only effect, or another doubt; inactive = no such curve, though single readings can be large; an effect the other way counts as inactive or inconclusive.
SMILES,D3 antag,B2AR arrestin,PTHR1 agonist,D3 ag,RGS4 inhibitor,BRCA1 expr act
C[C@H](CO)N1C[C@H](C)[C@@H](CN(C)S(=O)(=O)c2ccccc2)Oc2ccc(NC(=O)CCC(F)(F)F)cc2C1=O,n,n,n,35,n,n
COCCCN1C(=O)c2[nH]nc(-c3ccccc3O)c2C1c1ccc(OCc2ccccc2)cc1 (stereo unspecified),x,x,n,n,n,x
N/C(=N\OC(=O)c1ccccc1F)c1ccc([N+](=O)[O-])cc1,n,n,n,n,u,2.8µM
O=C(C=C(O)c1ccc(Cl)cc1)C(=O)NNC(=O)C(O)(c1ccccc1)c1ccccc1,n,x,n,n,n,n
O=C(Nc1ccccc1)N1CCCC1c1cccs1 (stereo unspecified),n,n,n,n,n,n
NC(=O)C1CCN(C(=O)c2ccc([N+](=O)[O-])cc2NC(=O)c2cccs2)CC1,n,n,n,n,n,n
CC(C)C[C@H]1CN(CCCC[C@H]2CNC(=O)C(=O)N2Cc2ccccc2)C(=O)C(=O)N1Cc1ccccc1,n,x,n,n,x,n
CCSc1ccc(-c2nn(-c3ccccc3)cc2/C=C(/C#N)C(=O)NCCCOC)cc1,n,n,n,36.7,n,n
CCC(CC)C(=O)OCc1cc(=O)n2nc(C3CCCCC3)sc2n1,x,x,n,n,n,n
CC(CCc1ccccc1)NC(=O)COC(=O)c1ccc(S(C)(=O)=O)c([N+](=O)[O-])c1 (stereo unspecified),-77.7,n,n,n,n,n
Cn1c(=O)n(C)c2cc([N+](=O)[O-])c(N3CCN(C(=O)c4cccc(Cl)c4)CC3)cc21,-59.8,n,n,n,u,n
S=c1nc(-c2ccccn2)c(-c2ccccn2)n[nH]1,-78,x,n,n,x,n
COC(=O)CN1C(c2ccccc2)=Nc2ccc(Cl)cc2C1c1ccccc1 (stereo unspecified),-56,n,n,n,n,n[1.84 µM]
O=C(O)Cn1nnnc1SCC(=O)Nc1ccccc1F,n,n,n,n,n,n
CC[C@]12c3[nH]c4cc(CCC(=O)N(C)C)ccc4c3CCN1C(=O)[C@@H](CC(=O)NCCCOC)C[C@@H]2C(=O)N1CCN(C(=O)c2ccco2)CC1,n,n,n,n,n,n
C/C=C\C=C/C(=O)Nc1cccc(C2=NOC3(C2)C[C@@H](C(N)=O)N(C(=O)CCCCC)C3)c1 (stereo partly specified),n,n,n,n,u,n
COc1ccccc1NC(=O)Nc1ccc(N2CCOCC2)cc1,n,n,n,n,n,7.08µM
CC(C)OCCCNC(=O)CN1C(=O)CSc2ccc(S(=O)(=O)N3CCOCC3)cc21,n,x,n,n,n,n
COc1cc(NC(=O)CC(C)C)ccc1NC(=O)c1ccco1,n,x,n,n,n,7.9µM
Clc1ccc(C=NN2CCCCCC2)cc1,n,x,n,n,n,10µM
Cc1ccccc1/C=N/Nc1nc2ccccc2[nH]1,n,n,n,n,n,n
Cc1ccc(S(=O)(=O)N/N=C/c2c(F)cccc2Cl)cc1,-87,n,n,n,n,n
O=C(NC1CCN(Cc2ccccc2)CC1)c1ccc(I)cc1,x,x,x,x,n,x
CCN1C(=O)/C(=C\N2CCN(c3ccc(F)cc3)CC2)SC1=S,n,n,n,34,n,n
Cc1ccc(/C=C2/CNC/C(=C/c3ccc(C)cc3)C2=O)cc1,-51,x,n,n,n,n
SMILES,D3 antag,B2AR arrestin,PTHR1 agonist,D3 ag,RGS4 inhibitor,BRCA1 expr act
CCOC(=O)c1cc2c(nc1NC(=S)Nc1ccccc1)CC(C)(C)OC2,n,n,n,n,n,n
O=C(/C=C\c1ccco1)c1ccc(NC(=O)c2ccco2)cc1,n,n,n,n,u,1.8µM
CC(C)(C)C(=O)Oc1ccc(S(=O)(=O)Nc2ccccc2C(=O)NCC(=O)O)cc1,x,x,x,n,x,x
O=[N+]([O-])c1cc(Br)cc(/C=N/n2cnnc2)c1O,u,n,n,n,n,n
Cc1nc2ccccc2nc1OCC(=O)NCc1ccc2c(c1)OCO2,-65,n,n,n,n[11.4 µM],n
O=C(Nc1nc(=O)n(C(=O)c2cccc(C(F)(F)F)c2)s1)c1ccccc1,n,n,n,n,n,n
NCCCC[C@H](NC(=O)[C@@H]1CCCN1C(=O)[C@@H]1CSSC[C@H](N)C(=O)N[C@@H](Cc2ccccc2)C(=O)N[C@@H](Cc2ccccc2)C(=O)N[C@@H](CCC(N)=O)C(=O)N[C@@H](CC(N)=O)C(=O)N1)C(=O)NCC(N)=O,x,x,x,n,x,x
COc1ccc(NC(=O)C2Cc3ccccc3O/C2=N\O)cc1 (stereo unspecified),n,n,n,n,n,10µM
COc1ccc(C(=O)N(Cc2ccccc2)Cc2cc3cc4c(cc3[nH]c2=O)OCCO4)cc1,n,n,n,n,n,n
COc1ccc(C(CNC(=O)c2ccc(-c3ccccc3Cl)o2)N2CCCC2)cc1 (stereo unspecified),-121,x,n,n,x,n
N/C(=N\OC(=O)c1ccc2c(c1)OCO2)c1cccc(Br)c1,n,n,n,n,n,u
CC1CCCc2sc3nc(SCC(=O)c4ccc(Br)cc4)nc(N)c3c21 (stereo unspecified),x,x,n,n,n,x
CCOC(=O)[C@@H](CCc1ccccc1)N[C@H](C)C(=O)N1[C@H](C(=O)O)C[C@@H]2CCC[C@@H]21,-53.9,n,n,n,n,n
COc1cc(OC)cc(C(=O)N[C@@H](CCSC)c2nc3ccccc3[nH]2)c1,-56.0,n,n,n,n,n
CCN(CC)CCn1c(NCc2nc3ccccc3n2Cc2ccccc2)nc2ccccc21,-55,n,n,n,n,n
Cc1ccc(OCc2cc(C(=O)N(C)CCc3ccccn3)no2)cc1C,n,n,n,n,n,8.9µM
CCOC(=O)C1(CCOc2ccccc2)CCN(Cc2ccc(NC(C)=O)cc2)CC1,n,n,n,n,n,n
COc1ccc(C(=O)N2CCn3c2nc2ccccc23)cc1,n,n,n,n,n,13µM
Cc1nc(N)nc(N/N=C/c2ccccc2)n1,n,n,n,n,n,n
CC1CCCC(CC(N)=O)CC1 (stereo unspecified),n,x,n,n,n,n
O=C(CN1C(=O)NC2(CCCC2)C1=O)OCc1ccc(Cl)c(Cl)c1,n,n,n,n,n,n
